From PubChem BioAssay
Sampled rows, rich in hits. Any-hit rate of the full collection: about 10%.
SARS PLP yeast = inhibitors of SARS-CoV papain-like protease in yeast; S. cerevisiae expressing SARS-CoV PLpro, growth rescue; Potency, µM (series often up to 32.9 µM), for the others: at the top dose activity, positive = growth rescue, most hits filed as activators; 330,000 compounds, 0.19% hits; note: 0% is about no effect; nearly all actives have a fitted effect of over 55% in size
Pf growth 96h = P. falciparum growth inhibition at 96 hour, primary screen for plastid delayed-death inhibitors | P. falciparum luciferase reporter growth, 96 h | Potency, µM (top dose mostly 28.7 µM), inactives show top-dose activity change, negative = inhibition, usual class: inhibitors | 320,000 compounds, 6.9% hits; active = well fitted inhibition curve with a large enough effect; inconclusive = small, poorly fitted or top-dose-only effect, or another doubt; inactive = no such curve, though single readings can be large or run the other way; note: % is set by controls: 0 for no effect and ±100 for the full control effect
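Erythrocytes infected with luciferase-expressing P. falciparum were dispensed at 2% hematocrit and 0.05% parasitemia (final), then incubated with compounds 96 hours at 37 C in 5% CO2. Luminescence after detection reagent addition reported growth.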
Pf growth 48h = inhibits P. falciparum growth in the first generation, 48 h; P. falciparum luciferase growth in erythrocytes, 48 h; Potency, µM (top dose mostly 28.7 µM), without a hit: top-dose activity change, negative = inhibition, hits mostly inhibitors; 310,000 compounds, 5.9% hits; active = well fitted inhibition curve with a large enough effect; inconclusive = small, poorly fitted or top-dose-only effect, or another doubt; inactive = no such curve, though single readings can be large or run the other way; note: % is set by controls: 0 for no effect and ±100 for the full control effect
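A one-generation exposure of luciferase-tagged malaria parasites in RPMI 1640/Albumax erythrocyte culture, 37 C and 5% CO2. Inhibition is inferred from decreased luminescence after adding detection reagent.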
NS1 function inh = inhibitors of influenza NS1 protein function. Potency, µM (titrated, usually from 46.1 µM), inactives show at the highest dose activity, positive = more growth. 270,000 compounds, 0.4% hits; note: actives are rising curves; nearly all actives have a fitted effect of over 50% in size
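A cell-based growth assay was used: compounds that relieve NS1-induced slow growth of budding yeast raise OD600. Assay medium was yeast nitrogen base with ammonium sulphate and -URA supplement, pH 6.0, with 2% galactose.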
An asterisk follows results filed as active; ? = inconclusive; . = not tested or not shown; [ ] = another dose, or the depositor's remark. Unless noted, calls come from the whole dose curve. Potency is the fitted concentration of half-maximal effect.

SMILES	SARS PLP yeast	Pf growth 96h	Pf growth 48h	NS1 function inh
O=C(CSc1cn[nH]n1)Nc1ccccc1C(F)(F)F	-1.7%	-1.8%	12.7%	7.5%
NCCSC1CC(=O)N(c2ccc(Cl)c(Cl)c2)C1=O (stereo unspecified)	-4.8%	?	45.0%	19.2%
COc1cc2cc(CN(CCN3CCCC3)C(=O)Nc3ccc(F)cc3)c(=O)[nH]c2cc1OC	1.1%	-9.6%	9.28µM*	14.5%
COc1cc(C(=O)NCCSc2ccc(Cl)cc2)cc(OC)c1OC	0.1%	?	?	-7.9%
O=C(NC1CCCCC1)N(Cc1ccc(F)cc1)Cc1nc2ccccc2c(=O)[nH]1	-2.7%	37.9%	10.4µM*	-16.5%
O=C(NCc1ccco1)C(=O)NCC(c1ccco1)N1CCOCC1 (stereo unspecified)	-0.9%	14.4%	0.0%	.
COc1ccccc1N(CC(=O)NC1CCCC1)C(=O)c1oc(C(C)(C)C)cc1C	0.1%	19.9%	?	-0.3%
COc1ccc(S(=O)(=O)N2CCOCC2)cc1C(=O)N1CCCC1	-3.7%	-14.9%	4.5%	1.2%
CN[C@@H]1[C@H](O[C@@H]2O[C@H](CO)[C@@H](N)[C@H](O)[C@@H]2O)O[C@H]2C[C@@H](N)[C@@H](O[C@H]3[C@@H](O)[C@H](O)[C@H](N)C[C@@H]3N)O[C@H]2[C@H]1O	.	-18.0%[12.8 µM]	15.3%[12.8 µM]	.
CCn1c2ccccc2c2nc3ccccc3nc21	-14.7%	?	.	-61.3%
Cc1ccc(C)c(-n2cc(CNC(C)Cn3cncn3)c(-c3ccccc3)n2)c1 (stereo unspecified)	1.1%	?	13.1µM*	0.9%
CCOC(=O)CC(NC(=O)c1cccs1)c1ccc(OCC)cc1 (stereo unspecified)	1.3%	10.4µM*	5.7%	-19.0%
CCC(=O)c1ccc(OCC(O)Cn2cnc3ccccc32)cc1 (stereo unspecified)	-3.2%	1.85µM*	-34.7%	10.7%
COc1cccc(C(=O)N=c2sc3cc(S(C)(=O)=O)ccc3n2C)c1	-4.9%	13.1µM*	98.7%	-2.5%
Cc1ccc(Nc2nnc(C)c(=O)[nH]2)cc1	0.0%	5.6%	?	.
O=C(CSc1nnc(COc2ccccc2Cl)o1)NC(=O)NC1CCCC1	-5.9%	11.7µM*	30.1%	-44.2%
Cc1ccc(CN(C(=O)COc2ccc(Br)cc2)C2CCS(=O)(=O)C2)o1 (stereo unspecified)	0.5%	0.7%	-7.6%	-6.1%
O=C(Nc1nc2ccccc2[nH]1)c1ccc(F)cc1	2.8%	1.47µM*	-76.3%	-33.4%
COc1ccc(Nc2nc(NCc3ccco3)nc(N/N=C/c3ccccc3F)n2)cc1	-23.3%	15.0%	?	18.8%
O=C(CS(=O)Cc1ccco1)NCC=CCOc1cc(CN2CCCCC2)ccn1 (stereo unspecified)	.	-22.3%	-10.7%	.
Cc1ccc(CN2C(=O)C(C)Nc3ncnc(N4CCN(c5ccccn5)CC4)c32)cc1 (stereo unspecified)	0.1%	11.7µM*	11.7µM*	.
O=C(Nc1cccc([N+](=O)[O-])c1)c1cccc(C(=O)Nc2cccc([N+](=O)[O-])c2)c1	2.4%	?	2.94µM*	5.6%
Cc1cc(C)cc(NC(=O)COc2ccc3c(C)c(Cc4ccccc4)c(=O)oc3c2)c1	1.2%	?	8.28µM*	17.8%
CCCn1c(=O)c(C(=O)OCC)c(O)c2cc(Br)ccc21	-0.5%	?	3.4%	.
CCn1c(SCC(=O)NCCCN2CCCC2=O)nnc1-c1cccc(C)c1	-0.6%	33.5%	17.7%	.
SMILES	SARS PLP yeast	Pf growth 96h	Pf growth 48h	NS1 function inh
COc1ccc(C2CN=NC23CCCc2ccccc2C3=O)cc1 (stereo unspecified)	-14.7%	2.62µM*	3.7µM*	-32.4%
c1ccc2c(c1)OCCOCCOCCOCCOCCOc1ccccc1OCCOCCOCCO2	-14.3%	7.38µM*	?	-34.7%
Cc1ccc2nc(Nc3nc(C)cc(-c4ccccc4)n3)[nH]c(=O)c2c1	0.5%	6.57µM*	3.29µM*	4.1%
CC1CCN(c2ccc(C(=O)NCc3ccco3)cc2[N+](=O)[O-])CC1	-56.9%	1.17µM*	0.828µM*	-44.8%
CS(=O)(=O)c1ccc(Cl)c(NC(=O)CCN2C(=O)NC3(CCCC3)C2=O)c1	-11.3%	.	.	.
C#CCOCCOCCOCCNc1nc(N2CCOCC2)nc(N2CCN(C(=O)[C@H](CCC(=O)O)n3cc(C(N)Cc4ccc(O)cc4)nn3)CC2)n1 (stereo partly specified)	-1.5%	17.3%	3.4%	2.1%
Oc1ccccc1C1CCCCC1c1ccccc1 (stereo unspecified)	-12.3%	?	7.38µM*	-41.6%
C=Cn1cc[n+](CC(=O)c2cc(C(C)(C)C)c(O)c(C(C)(C)C)c2)c1	7.4%	2.08µM*	6.57µM*	-7.4%
CC(=O)c1cccc(N=c2scc(-c3ccc(S(=O)(=O)N4CCOCC4)cc3)n2CCO)c1	9.2%	4.65µM*	5.22µM*	-14.7%
CC(=O)CC(=O)Nc1cccc2c1CCCC2	8.9%	4.5%	36.3%	11.3%
Cc1ccc(NC(=O)CCc2c[nH]c3ccccc23)nc1	-3.3%	?	?	-19.9%
Cc1ccc(N2CCN(S(=O)(=O)c3ccc4c(c3)NC(=O)C(C)C(=O)N4)CC2C)cc1 (stereo unspecified)	-0.6%	1.2%	?	12.8%
COc1ccc2cc(C(=O)N3CCCC(Nc4ccc(F)cc4)C3)n(C)c2c1 (stereo unspecified)	-0.1%	5.86µM*	-4.1%	-5.3%
CCOC(=O)C1CCCN(C(=O)Cn2ncc3c([nH]c4ccccc43)c2=O)C1 (stereo unspecified)	-4.5%	-1.9%	?	4.3%
COc1ccc(C2CC(c3ccccc3)=NN2c2ccc(S(N)(=O)=O)cc2)cc1 (stereo unspecified)	-0.2%	?	13.1µM*	24.2%
COc1ccc(C(=O)NC(Nc2ccc(C)cc2)C(Cl)(Cl)Cl)cc1 (stereo unspecified)	-3.5%	41.3%	?	-2.6%
O=C(CSc1nc(=O)n(CCN2CCOCC2)c2c1CCC2)Nc1ccc(OC(F)(F)F)cc1	0.7%	-31.9%	10.4µM*	.
CCC/C(C#Cc1ccsc1)=C1/c2ccccc2C(=O)N1c1ccccc1	8.9%	.	.	.
COc1ccc(NS(=O)(=O)c2cc(C(=O)N3CCN(C/C=C/c4ccccc4)CC3)ccc2C)cc1	1.9%	?	11.7µM*	.
Cn1c(N=Nc2ccccc2)nc2ccccc21	-60.4%	0.262µM*	0.738µM*	-47.1%
CCNc1nnc(SCC(=O)NC2CCCCCC2)s1	0.4%	2.1%	0.1%	.
NC(=O)C(c1ccc(Cl)cc1Cl)c1ncc(C(F)(F)F)cc1Cl (stereo unspecified)	-4.1%	21.7%	24.3%	19.2%
Cc1nc(NC(=O)c2ccccc2)sc1-c1csc(Nc2cccc(F)c2)n1	-8.4%	4.65µM*	?	-2.2%
O=P(O)(O)CP(=O)(O)O	3.7%	-7.1%	11.7%	0.5%
C#CCOCCOCCOCCNc1nc(N2CCN(C(=O)Cn3cc(CCCN=C(N)N)nn3)CC2)nc(N2CCN(C(=O)Cn3cc(CCCN=C(N)N)nn3)CC2)n1	11.8%	0.0329µM*	?	11.6%
CCOc1ccccc1CNS(=O)(=O)c1cc(-c2cc(C)no2)ccc1OC	?	11.7µM*	4.7%	-4.2%
N=c1n(Cc2ccccc2)c2ccccc2n1CC(O)c1ccccc1 (stereo unspecified)	-21.2%	2.33µM*	2.08µM*	?
